Source: PubChem (National Center for Advancing Translational Sciences (NCATS))
In the library only some 8% were active in any assay of this set; here they are far more common.
Lassa entry inh = blocks Lassa virus binding to or entry into cells. Potency, µM (series often up to 37.9 µM), usual class: inhibitors. AID 540256. 1.2% of 300,000 active. Lassa virus pseudotype entry inhibition, cell reporter; calls by dose curve; tested in HEK293 cells; note: nearly all actives have a fitted effect of over 50% in size
MARV entry inh = Marburg virus entry inhibition; 1.8% of 300,000 active; Potency, µM (highest dose often 37.8 µM), most hits filed as inhibitors; Marburg virus pseudotyped entry inhibition, cell reporter; AID 540276; calls by dose curve; tested in HEK293 cells
FMDV inh = foot and mouth disease virus antiviral activity; AID 1159524; 1.2% of 410,000 active; FMDV antiviral cell-based qHTS; Potency, µM (series often up to 57.9 µM), most hits filed as inhibitors; calls by dose curve; tested in HEK293T cells; note: read-out not given here; nearly all actives have a fitted effect of over 45% in size
HCV inhibitor = inhibitors of hepatitis C virus infection. Potency, µM (series often up to 41.8 µM), usual class: inhibitors. 3.4% of 340,000 active. AID 651820. Huh7.5.1 HCVcc-Cre infection, luciferase reporter, 44 h; active = well fitted inhibition curve with a large enough effect; inconclusive = small, poorly fitted or top-dose-only effect, or another doubt; inactive = no such curve, though single readings can be large or run the other way
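Seed cells (1,000/well) for 4 h; treat with compound and infect with HCVcc-Cre, moi about 0.5. Incubate 44 h, then detect luciferase activity.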
SARS PLP yeast = SARS-CoV PLP inhibition in yeast; 0.19% of 330,000 active; Potency, µM (top dose mostly 32.9 µM), most hits filed as activators; S. cerevisiae expressing SARS-CoV PLpro, growth rescue; calls by dose curve; note: nearly all actives have a fitted effect of over 55% in size
HCMV antiviral = blocks human cytomegalovirus replication. HFF cells, HCMV-luciferase reporter, 72 h; stronger effect = lower value. activity change, negative = inhibition, % at 57.5 µM. 4.5% of 410,000 active; in the data active = activity change below about -60%; inconclusive = no clear call, values can overlap the other calls; inactive = above about -39%
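Steps: HFFs plated, 16 h 37C; compounds added; HCMV-luciferase added to MOI 1 PFU/cell; 72 h 37C; OneGlo reagent, 5 min room temperature; luminescence read, normalized to controls.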
Numbers stand for hits; i = inactive; ? = inconclusive; nt = not tested or not shown.

SMILES	Lassa entry inh	MARV entry inh	FMDV inh	HCV inhibitor	SARS PLP yeast	HCMV antiviral
Cc1cccc(C(=O)NCC(=O)OCc2cc(=O)n3nc(CC(C)C)sc3n2)c1	i	nt	i	nt	nt	i
Cc1c(NC(=O)Nc2cccs2)cccc1[N+](=O)[O-]	nt	nt	i	?	i	-72
COc1ccc2c(c1)CCc1c(C(=O)Nc3ccc(F)c(Cl)c3)noc1-2	i	i	i	nt	nt	i
COc1ccc(Cn2c(C(=O)O)c(CNCCc3ccco3)c3ccc(OC)cc32)cc1	i	nt	i	nt	nt	i
Cc1ccccc1C(=O)Nc1cc(-c2cc(C(C)(C)C)oc2C)nn1C	i	?	i	?	i	-62.8
O=C1N=C2C=CC(Cl)=CC2C(c2ccccc2)=N1 (stereo not given)	nt	i	nt	nt	nt	nt
CCOC(=O)C(=Cc1ccc(F)cc1)C(=O)OCC	nt	nt	nt	nt	i	nt
COc1ccc(-c2nn3ncccc3c2-c2ccnc(Nc3cccc(C(F)(F)F)c3)n2)cc1	25µM	nt	nt	nt	nt	nt
COc1cc(C(=O)ON=C2C=C(C)C(=O)C(C)=C2)cc(OC)c1OC	i	i	i	i	i	-62
O=C(O)CCC(=O)Nc1ccc(C(=O)OC2CCCCC2)cc1	i	i	nt	i	i	i
Cn1nccc1C(=O)NC1CCCc2c1cnn2-c1ccc(C(C)(C)C)cc1 (stereo not given)	?	?	?	?	i	-61
CC(=O)c1c(C)[nH]c(C(=O)CSc2nnc(-c3cccs3)n2Cc2ccccc2)c1C	?	?	i	2.82µM	i	i
CCOC(=O)C1CCCN(c2nc3c(S(=O)(=O)c4ccc(C)c(C)c4)nnn3c3ccc(Cl)cc23)C1 (stereo not given)	nt	i	i	nt	nt	i
Cn1cccc1C(=O)N1CCC2(CC1)CCN(c1cccc(-c3ccccc3)c1)CC2	nt	nt	i	nt	nt	nt
COc1ccc(CNS(=O)(=O)c2ccc(-c3cc(C(F)(F)F)on3)s2)cc1OC	i	nt	i	nt	nt	i
COc1cccc(CNC(=O)COCc2cc(-c3ccc4c(c3)OCO4)on2)c1	i	nt	i	nt	nt	i
O=C(Cc1ccc2c(c1)OCO2)N1CCOc2ccc(CN3CCOCC3)cc2C1	nt	nt	i	nt	nt	nt
Cc1cccc(C)c1OCc1cc(C(=O)N(Cc2c(C)nn(C)c2C)C2CC2)no1	nt	nt	20µM	10µM	i	i
CC1CCC(C(C)C)C(OC(=O)C[n+]2cc(-c3ccc(Cl)cc3)n3c2CCCCC3)C1 (stereo not given)	?	?	?	i	i	-97
CCOc1ccc(NC(=O)CSc2nnc(Cn3cnc([N+](=O)[O-])n3)n2CC)cc1	i	?	i	i	i	-67
COc1ccc(CCNC(=O)c2ccc3c(c2)N(Cc2ccccc2)CCS3)cc1OC	?	?	?	10µM	i	i
COc1ccccc1C(=O)Nc1c(C(=O)Nc2cc(Cl)ccc2C)sc2nc(C)cc(C)c12	i	?	i	nt	nt	-102
Cc1ccc(C(=O)N2c3ccccc3N(Cc3ccccc3)C(=O)C2(C)C)cc1	?	?	nt	11µM	i	-93
CC(C)=CCCC1(C)C=Cc2c(c(C)cc3c2[nH]c2ccccc23)O1 (stereo not given)	nt	nt	i	nt	nt	nt
CCCc1cc(C(N)=O)c(NC(=O)c2ccoc2C)s1	i	i	i	7.08µM	i	i
Cc1nn(S(=O)(=O)c2ccc(F)cc2)c(C)c1S(=O)(=O)N1CCCCCC1	i	nt	i	nt	nt	i
COC(=O)c1cc(OC)c(OC)cc1NCC(=O)Nc1ccc(OC)c(OC)c1	i	?	?	?	i	i
Cc1ccc2c(=O)cc(C(=O)Nc3nnc(CC(C)C)s3)oc2c1C	i	i	i	nt	nt	i
COc1cccc(Nc2nccc(-c3cnn4ncccc34)n2)c1	0.56µM	nt	nt	nt	nt	nt
O=C(NCC(c1ccco1)N1CCc2ccccc21)c1cccc([N+](=O)[O-])c1 (stereo not given)	5.62µM	?	i	i	i	i
